56 molecules from ChEMBL document CHEMBL4513216, “Probing the Open Global Health Chemical Diversity Library for Multistage-Active Starting Points for Next-Generation Antimalarials” (ACS Infect Dis, 2020) can be followed below.

About 8,600 (12%) of roughly 69,000 compounds showed an effect of 50% or more. The list comes from a sample in which strong results are over-represented; it also holds similar structures and randomly drawn compounds.

In the test the test system is Plasmodium berghei. Put plainly: Screen against P. berghei liver stage (PbLuc), transformed with Luciferase, at 10uM. Format: functional, HepG2. The following applies: tested at 10 uM.
`N#Cc1cccnc1Nc1ccc(N2CCC(C(N)=O)CC2)cc1`: the INHIBITION was 45.2%.

On to `CN(CCCNC(=O)c1ccccc1F)CC(F)(F)F`, for which the INHIBITION came to 52.3%.

Regarding `CC(SCc1ccc(Br)c2cccnc12)C(N)=O` (stereo unspecified), the INHIBITION came to 21.1%.

`CCC(=O)N1CCCC1C(=O)N1CCC(Cc2ccc(F)cc2)CC1` (stereo unspecified): the INHIBITION was 49.4%.

Consider `O=C(c1cncs1)N1CCOCC(Cc2ccncn2)C1` (stereo unspecified), for which the INHIBITION was 11.235%.

As for `CN(CC1CCN(c2ccccc2)C1)c1ccc(Cn2ccnc2)cn1` (stereo unspecified), the INHIBITION is recorded as 74.9%.

As for `O=C(c1csc(-c2ccc(C(F)(F)F)cc2)n1)N1CCCNCC1`, the INHIBITION was found to be 62.1%.

As for `Cc1ccc(CN2CCC(O)(Cn3ccc4ncccc43)CC2)o1`, the INHIBITION is 28%.

Regarding `CN(C)C(=O)Cc1ccc(NC(=O)c2cn(C)nn2)cc1`, the INHIBITION was 20%.

Turning to `Cc1ccccc1C(C(=O)NCCSC(F)(F)F)N(C)C` (stereo unspecified), the INHIBITION turned out to be -33.8%.

As for `CSCCc1ccc(NC(=O)NCc2ccnc(N(C)C)c2)cc1`, the INHIBITION is 72.85%.

Take `COCCc1ncc(CNC2(c3ccc(Cl)cc3)CC2)cn1`: the INHIBITION turned out to be -57.4%.

As for `CC(C)Nc1nc2c(c(NC3CC3)n1)CCN(Cc1nccn1C)CC2`, the INHIBITION was 60.3%.

Consider `COCCN1CCC(CNC(=O)C2(c3ccc(F)cc3)CCC2)CC1`, for which the INHIBITION is on record as 8.64%.

On to `CN1C(=O)[C@@H]2CC[C@H]1CN(C(=O)c1sccc1S(N)(=O)=O)C2`, for which the INHIBITION was 25.9%.

In the case of `CCc1cccc(OC2CN(C(=O)[C@@H](N)[C@@H](C)O)C2)c1`, the INHIBITION is 62.4%.

Regarding `COCCn1ccnc1CN1CCc2[nH]cnc2C1c1cnn(C)c1C` (stereo unspecified), the INHIBITION came out at 32.2%.

For `CC(C)CN1C(=O)C[C@@H]2[C@@H]1CCN2Cc1cccc(C#N)c1`, the INHIBITION stood at 63.7%.

Take `Cc1cc(C(=O)NCC2OCCc3cn(CC4CC4)nc32)c(C)[nH]1` (stereo unspecified): the INHIBITION was 26.5%.

Consider `Cc1ccnc(C2CCN(C(=O)c3cnn(C)c3)CC2)n1`, for which the INHIBITION is given as 50.3%.

Regarding `O=C(c1ccnn1-c1ccc2ccccn12)N1CCCC1`, the INHIBITION is on record as 30.3%.

On to `NC(CC1CCCCC1)c1ccccc1` (stereo unspecified), for which the INHIBITION is recorded as 5.15%.

`CC(C)CC(=O)NS(=O)(=O)c1ccc(C#N)cc1C(F)(F)F`: the INHIBITION stood at 2.3%.

Consider `CN(Cc1nccn1C)C1CCN(CCc2ccccn2)CC1`, for which the INHIBITION came out at -3.2%.

For `Cc1noc([C@@H](C)NCc2cccc(Cl)c2)c1C(=O)O`, the INHIBITION is 48.2%.

As to `CN1CCOC(CNCC(=O)NCCc2ccc(F)cc2)C1` (stereo unspecified), the INHIBITION is -2.27%.

With `c1ccc(Cc2nc(CNCCn3cccn3)cs2)cc1`, the INHIBITION is on record as 21.5%.

As for `O=C(COCc1nc(-c2ccncc2)no1)N1CCOCC1`, the INHIBITION is 1.06%.

Take `CNc1nc(C)c(C(=O)N2CCCCC2CCc2ccccc2)s1` (stereo unspecified): the INHIBITION was found to be -14.7%.

In the case of `c1ccc(COC[C@H]2CC[C@H]3[C@H](CCN3Cc3cccnc3)O2)nc1`, the INHIBITION turned out to be 29.9%.

Take `CC(C)c1nnc(NC(=O)NCc2cccnc2NCCN(C)C)s1`: the INHIBITION is recorded as 25.7%.

As to `CC(CNS(N)(=O)=O)c1ccc(F)c(F)c1` (stereo unspecified), the INHIBITION is reported as 31.1%.

Regarding `CN(C)C(=O)C1CN(c2ncccn2)CCN1C` (stereo unspecified), the INHIBITION is recorded as 25.8%.

Turning to `COCCNC(=O)c1cc(-c2ccc3c(c2)CCO3)n[nH]1`, the INHIBITION is on record as -18.9%.

With `c1cncc(CN2CCC3(CC2)CC(c2cccnc2)CO3)c1` (stereo unspecified), the INHIBITION stood at -35%.

Turning to `c1ncc2c(n1)CN(Cc1nc(-c3ccsc3)no1)CC2`, the INHIBITION came to -16%.

As to `O=C(NC(Cc1ccsc1)c1nccs1)C1CC1` (stereo unspecified), the INHIBITION stood at 12.3%.

On to `CC(=O)N1CCC2(CC1)CC(NS(C)(=O)=O)c1ccccc1O2` (stereo unspecified), for which the INHIBITION is 25.9%.

For the molecule `CCCNC(=O)COc1cccc(-c2nc(C(C)C)no2)c1`, the INHIBITION stood at 31.3%.

Take `Cc1ncsc1-c1nnc(C2CCN(CC3CCCCC3)CC2)o1`: the INHIBITION came out at -18.4%.

Take `N#Cc1cccc(CN2CCCC2Cn2cncn2)c1` (stereo unspecified): the INHIBITION is 7.18%.

Consider `CCc1nccn1-c1cncc(C2CCN(C(=O)COC)CC2)n1`, for which the INHIBITION is -22.6%.

Consider `CCc1cnc(N2C[C@@H]3C[C@H](C(=O)NC4CCC4)[C@H](C2)O3)nc1`, for which the INHIBITION amounted to 5.63%.

Consider `CCOCCCNC(=O)NCc1c(C)nn(C)c1C`, for which the INHIBITION was 52.5%.

Take `O=S1(=O)c2ccccc2C2(CCN(Cc3cccnc3)C2)N1CC1CC1` (stereo unspecified): the INHIBITION is on record as 76.5%.

With `COc1ccc(CNC2CCC(O)CC2)cc1OCCCC#N` (stereo unspecified), the INHIBITION is listed as 17.8%.

Consider `COc1cccc(-c2noc3c2CN(c2nc(C)ncc2C)CC3)c1`, for which the INHIBITION was 80%.

`COc1ccc(CNCc2ccnc(N3CCOCC3)c2)c(OC)c1`: the INHIBITION came to 29.6%.

As to `CCC(O)Cn1nc(-c2ccc(C(=O)O)cc2)cc1-c1cccc(F)c1` (stereo unspecified), the INHIBITION was determined as 19.75%.

For the molecule `Cc1nccn1Cc1nnc(C2CCN(c3ccncc3F)CC2)n1C`, the INHIBITION came out at -21.9%.

Regarding `CCC1c2cccn2CCN1S(=O)(=O)N1CCOCC1` (stereo unspecified), the INHIBITION is listed as 31.2%.

As for `Cc1nccn1-c1ccc(CNS(=O)(=O)N2CCC(C)CC2)cn1`, the INHIBITION stood at 76%.

In the case of `CCN(CCNC(=O)c1ccccc1Br)C1CC1`, the INHIBITION is listed as -2.42%.

As to `CN(C)c1cc(C2CCN(C(=O)c3cnn(C)c3)CC2)ccn1`, the INHIBITION was 26.4%.

Turning to `Cc1ccc2nc(C3CCN(CC(C)C)CC3)nc(O)c2c1`, the INHIBITION is -8.07%.

As to `COCCN1CCC(CNC(=O)Nc2ccc(F)c(Cl)c2)C1` (stereo unspecified), the INHIBITION is on record as 7.44%.
